# Results as given in PubChem BioAssay (NCATS).
# Results filed as inconclusive are left out. Entries that show only a call come without a potency. The source made the active and inactive calls. Calls come from the whole dose curve; as a rule, active = well fitted inhibition curve with a large enough effect; inconclusive = small, poorly fitted or top-dose-only effect; inactive = no such curve, though single readings can be large or run the other way.
# Tested on: Zika virus NS2B-NS3 protease (linked construct)
# Experiment: Primary screen NINDS Rhodamine qHTS for Zika virus inhibitors (AID 1347160); note: nearly all actives have a fitted effect of over 55% in size
# Conditions: purified NS2B-NS3 protease, Rhodamine110 substrate fluorescence; series mostly up to 57.1 µM
# Outline: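 Kinetic fluorescence (Ex 480 nm, Em 540 nm) over 15 min with 1.5 microM Rhodamine110 peptide and 25 nM linked protease.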
SMILES,Potency,"activity change, negative = inhibition"
CC1CCC2(CO)C(C(=O)O)=CCCC2C1(C)CCc1ccoc1 (stereo not given),inactive,
COc1ccc(CNC(=O)c2sc3nc(C)cc(C)c3c2N)cc1,inactive,
CC1=C(CCC(C)O[C@@H]2O[C@H](CO)[C@@H](O)[C@H](O)[C@H]2O)C(C)(C)CCC1=O (stereo not given in full),inactive,
C[C@@H]1O[C@@H](O[C@H]2[C@H](O[C@H]3[C@H](O[C@H]4CC[C@@]5(C)C(CC[C@]6(C)C5CC=C5[C@@H]7CC(C)(C)C[C@@H](O)[C@]7(C)CC[C@]56C)[C@@]4(C)CO)O[C@H](C(=O)O)[C@@H](O)[C@@H]3O)OC[C@H](O)[C@@H]2O)[C@H](O)[C@H](O)[C@H]1O (stereo not given in full),inactive,
C=C(C(=O)O)C1CCC2(C)CCCC(C)(O)C2C1 (stereo not given),inactive,
COC(=O)CC(O)CC(O)/C=C/c1c(C)ccc2c1C(O)CC(C)C2 (stereo not given),inactive,
Cc1ccccc1CN1C2=NCCN2C(=O)C2=C1CCN(Cc1ccccc1)C2,inactive,
O=S(=O)(Nc1ccccn1)c1ccc(N=Cc2c(O)[nH]c3ccc4ncsc4c23)cc1,,12% [at 10.7 µM] (inactive)
CC(C)(C)Nc1nc(Nc2ccc(C(N)=O)cc2)cc(N)c1C#N,inactive,
CC(=O)O[C@H]1[C@@H](O)[C@H](O[C@H]2[C@@H]3C=CO[C@@H](O[C@H]4O[C@@H](CO)[C@H](O)[C@@H](O)[C@@H]4O)[C@@H]3[C@@]3(CO)O[C@@H]23)O[C@@H](C)[C@@H]1OC(=O)/C=C/c1ccccc1,inactive,
CC(C)O[C@@H]1O[C@H](CO)[C@@H](O)[C@H](O)[C@H]1O,inactive,
CC(C)c1ccc2c(c1)C(=O)CC1[C@@](C)(C(=O)O)CCC[C@]21C (stereo not given in full),inactive,
COc1c(/C=C/C(C)(C)O)ccc2c1C(=O)OCc1cc(C)cc(O)c1O2,inactive,
COc1c2c(c(C)c3c1C(=O)OC3)OC1(C)CC(O)C34OC(OC)(CC(OC(C)=O)C3(C)C1C2)OC4(C)C (stereo not given),inactive,
Cc1cc(-c2cc(O)ccc2Cl)cc2nnc(Nc3ccc(OCCN4CCCC4)cc3)nc12,inactive,
COc1ccc2c(OC)c3ccoc3nc2c1OC,inactive,
COCC1OC(OC(C)(C)C2CCC3(C)C=C(C4CCC5C4(C)CC(O)C4OC(C(C)(C)OC6OC(CO)C(O)C(O)C6NC(C)=O)CCC45C)CCC3O2)C(NC(C)=O)C(O)C1O (stereo not given),inactive,
C=C1CC[C@@H]2[C@](C)(CO[C@@H]3O[C@H](CO)[C@@H](O)[C@H](O)[C@H]3O)[C@H](O)CC[C@@]2(C)[C@@H]1C/C=C1/C(=O)OC[C@H]1O,inactive,
C=CCC1=C[C@]2(OC)[C@H](C)[C@@H](c3ccc(O)c(OC)c3)O[C@]2(OC)CC1=O,inactive,
CC(=O)OC1/C(C)=C/C(=O)C(OC(C)=O)C(C)(C)/C=C/C(C)C(=O)C2(OC(C)=O)CC(C)C(OC(=O)c3ccccc3)C12 (stereo not given),inactive,

SMILES,Potency,"activity change, negative = inhibition"
CCOCCn1nc(CC)c2nc(N3CCC(C(=O)O)CC3)nc(Nc3cc(C)ccn3)c21,inactive,
C[C@@H]1C[C@@H]2O[C@H]2/C=C\C=C\C(=O)Cc2c(Cl)c(O)cc(O)c2C(=O)O1,inactive,
CC(=O)O[C@H]1C[C@@](O)(C(C)C)C2[C@@H](OC(=O)c3ccc(O)cc3)C[C@@]3(C)O[C@H]3C[C@]21C (stereo not given in full),inactive,
C/C1=C\CCC2=C[C@@H](OC2=O)c2c(C)coc2C1,inactive,
Cc1cc(C)c(CNC(=O)c2cc(-c3ccc(CN4CCOCC4)cc3)cc3c2cnn3C2CCCC2)c(=O)[nH]1,inactive,
CN(C)C/C=C/C(=O)Nc1cccc(C(=O)Nc2cccc(Nc3ncc(Cl)c(-c4c[nH]c5ccccc45)n3)c2)c1,inactive,
CC1CC(O)/C=C/C(O)C(O)CC(=O)Cc2c(Cl)c(O)cc(O)c2C(=O)O1 (stereo not given),inactive,
CC(C)(O)c1ccc2c(c1)C(O)C[C@H]1[C@](C)(C(=O)O)CCC[C@]21C (stereo not given in full),inactive,
CC(C)=CCC/C(C)=C/CCC1(C)Oc2c(c(O)cc3c2CN(C(CCC(=O)O)C(=O)O)C3=O)CC1O (stereo not given),inactive,
OC[C@H]1O[C@@H](Oc2cc(O)c3c(c2)O[C@@H](c2ccc(O)cc2)[C@H](O)C3)[C@H](O)[C@@H](O)[C@@H]1O,inactive,
OC[C@H]1O[C@@H](O[C@H]2[C@H](OCCc3ccccc3)O[C@H](CO)[C@@H](O)[C@@H]2O)[C@H](O)[C@@H](O)[C@@H]1O,inactive,
CC1(C)CCCC2(C)C(CO)C(CO)=CCC12 (stereo not given),inactive,
O=C(NCc1ccc(F)cc1)C(=O)c1c[nH]c2ccccc12,inactive,
COC(=O)N1CCC(n2ncc3c(N4CCOCC4)nc(-c4ccc(NC(=O)Nc5ccc(CO)cc5)cc4)nc32)CC1,inactive,
CN1CCN(C(=O)c2ccc3cc(CCNc4ncnc5ccc(C#N)cc45)ccc3c2)CC1,inactive,
C/C=C/c1ccc2oc(-c3ccc(O)c(OC)c3)c(C)c2c1,inactive,
Nc1nc2c(c(N3CCNCC3)n1)CCC1=C2[C@@H]2CCCC[C@@H]2O1,inactive,
C/C1=C\CC[C@]2(C)O[C@@H]2[C@H](O)[C@H](C(C)C)[C@H](OC(=O)/C=C/c2ccccc2)C1,inactive,
O=C(O)c1cc(-c2c(-c3ccccc3)nn3ccccc23)n[nH]c1=O,inactive,
CC1=CC(=O)[C@H]2C(C)(C)CCC[C@]2(C)[C@@]1(O)CO,inactive,
